Assay outcomes: PubChem BioAssay, National Center for Advancing Translational Sciences (NCATS)
Hits are enriched below; roughly 0.53% of the tested compounds scored in any of these assays.
Vif-APOBEC3F blk: blocks the Vif interaction with APOBEC3F; HeLa A3F-eYFP + Vif (tagged APOBEC3F with the HIV-1 protein that degrades it), YFP fluorescence increase; Potency, µM (top dose mostly 46.1 µM); hit rate 0.2% among 390,000; AID 602313; also: nearly all actives have a fitted effect of over 65% in size
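Fluorescence increase (Ex 488/Em 500-530) after overnight compound treatment at 37 deg C flags inhibition of Vif-driven A3F-eYFP loss in stable HeLa A3F-eYFP/Vif cells seeded overnight beforehand.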
Vif-A3G inh: Vif-A3G binding inhibition | HeLa A3G-eYFP + Vif (tagged APOBEC3G with the HIV-1 protein that degrades it), YFP fluorescence, overnight | Potency, µM (doses to about 46.1 µM), hits mostly inhibitors | hit rate 0.076% among 410,000 | AID 602310; also: nearly all actives have a fitted effect of over 60% in size
Target sequence (Q9HC16 whole entry, looked up): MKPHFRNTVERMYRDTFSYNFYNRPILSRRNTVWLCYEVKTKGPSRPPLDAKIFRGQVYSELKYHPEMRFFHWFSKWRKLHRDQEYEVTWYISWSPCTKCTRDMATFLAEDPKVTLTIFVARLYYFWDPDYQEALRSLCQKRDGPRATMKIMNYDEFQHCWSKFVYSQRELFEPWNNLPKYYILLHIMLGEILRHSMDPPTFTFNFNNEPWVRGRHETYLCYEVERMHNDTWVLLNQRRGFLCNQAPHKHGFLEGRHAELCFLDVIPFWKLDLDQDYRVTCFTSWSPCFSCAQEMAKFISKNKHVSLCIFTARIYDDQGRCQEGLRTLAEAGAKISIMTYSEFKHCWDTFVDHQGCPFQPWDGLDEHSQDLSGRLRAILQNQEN
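HeLa cells stably expressing Vif and C-terminally eYFP-tagged A3G, seeded overnight at 37 deg C, then exposed to compound by pintool overnight at 37 deg C. Rise in yellow fluorescence (Ex 488/Em 500-530, Acumen) marks blocked Vif-driven A3G degradation.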
PKM2 activator: activators of human pyruvate kinase M2. P14618. purified PKM2, Kinase-Glo ATP luminescence, activation; response scale: 0% is enzyme alone, no compound. hit rate 0.34% among 260,000. Potency, µM (doses to about 57.5 µM), usual class: activators. AID 1631; also: nearly all actives have a fitted effect of over 55% in size
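hPK-M2, >95% pure; 0.1 mM ADP / 0.5 mM PEP final; imidazole pH7.2 buffer w/ 7 mM MgCl2, 50 mM KCl; 1 h RT; Kinase-Glo lum. Intermediate enzyme activity for dual inhibitor/activator qHTS.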
IL-2 act: activates IL-2 in a cell-based reporter assay | IL-2 activation reporter assay, cell-based qHTS; stimulated with anti-CD3/CD4/CD28 beads; in transgenic mouse T cells | activation, % (series mostly up to about 46 µM) | hit rate 0.065% among 360,000 | AID 652025; in the data active = activation above about 50%; inconclusive = mostly about 30% to 49%
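Unstimulated transgenic mouse T cells preincubated 60 min with compound, then stimulated with anti-CD3/anti-CD4-coated beads plus anti-CD28 for 18 h at 37 degrees C. IL-2 response read as EGFP and DsRed fluorescence by plate cytometry.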
HeLa tox: HeLa cytotoxicity, CellTiter-Glo readout | 230 tested, under 10 active | HeLa viability, CellTiter-Glo ATP luminescence, 24 h | shares compounds with PKM2 activator | AID 1898 | activity change, negative = cytotoxicity, % at 57.5 µM
Large screens that a line does not name were inactive (follow-up assays come after a bar, where shown). Unless noted, calls follow the shape of the dose curve; as a rule, active = well fitted curve in the direction sought with a large enough effect; inconclusive = small, poorly fitted or top-dose-only effect, or another doubt; inactive = no such curve, though single readings can be large; an effect the other way counts as inactive or inconclusive.

COc1cc2c(C(=O)NCc3ccc(C)o3)cn(CC(C)C)c(=O)c2cc1OC	PKM2 activator 14µM | HeLa tox inactive
CC(=O)Nc1sc(N/N=C/c2ccccc2)nc1-c1ccc(C)cc1	PKM2 activator inconclusive
CC1CCN(C(=O)c2ccc(NS(=O)(=O)c3cccc4cccnc34)cc2)CC1	PKM2 activator 2.8µM | HeLa tox inactive
Cn1c2cc(C=O)sc2c2cnn(Cc3ccccc3F)c(=O)c21	none (no result: Vif-APOBEC3F blk, Vif-A3G inh, PKM2 activator, IL-2 act) | HeLa tox inactive
COC(=O)[C@]1(Sc2ccc(OC)cc2)CC(=O)N[C@@H]1c1ccccc1	none (no result: Vif-APOBEC3F blk, Vif-A3G inh, PKM2 activator)
CCc1cc2c(s1)c1cnn(Cc3ccccc3F)c(=O)c1n2C	none (no result: Vif-APOBEC3F blk, Vif-A3G inh, PKM2 activator, IL-2 act) | HeLa tox inconclusive
Cc1cc(C(=O)OCC(=O)N2CCOCC2)c2ccccc2n1	PKM2 activator 3.5µM (no result: Vif-APOBEC3F blk) | HeLa tox inactive
Cc1cccc(CN2CCN(c3nc4nonc4nc3NC3CC3)CC2=O)c1	PKM2 activator 3.5µM | HeLa tox inactive
Cc1c(F)cccc1Cn1cnc2c(cnn2C(C)(C)C)c1=O	none (no result: Vif-APOBEC3F blk, PKM2 activator, IL-2 act)
COc1ccc(CCC(=O)N2CCN(S(=O)(=O)c3ccc4ccccc4c3)CC2)cc1	PKM2 activator 0.79µM | HeLa tox inactive
CC(C)CNc1ncnc2oc(-c3ccco3)c(-c3ccco3)c12	none (no result: Vif-APOBEC3F blk, PKM2 activator, IL-2 act)
COc1ccc(CCNc2ccc(S(=O)(=O)N3CCCC3)cc2[N+](=O)[O-])cc1	PKM2 activator 3.2µM | HeLa tox inactive
Cc1ccc2c(c1)-c1c(cnn1CC(=O)N1CCN(c3cc(C)ccc3C)CC1)CO2	none (no result: PKM2 activator, IL-2 act)
O=S(=O)(c1ccc2ccccc2c1)N1CCN(S(=O)(=O)c2c(F)cccc2F)CC1	none (no result: PKM2 activator) | HeLa tox inconclusive
CCOc1ccc(C(=O)N2CCN(c3cccc(Cl)c3)CC2)cc1	none
CCc1ccc(CNC(=O)CN(c2ccc(C)cc2)S(=O)(=O)N(C)C)cc1	none (no result: PKM2 activator, IL-2 act)
N/C(=N\O)c1cn(Cc2ccccc2Cl)c2ccccc12	none (no result: PKM2 activator)
CC(C)(C)c1ccc(OCCn2c(CCNC(=O)C3CCCCC3)nc3ccccc32)cc1	none (no result: Vif-APOBEC3F blk, PKM2 activator, IL-2 act)
CC(=O)Nc1cc2c(s1)c1cnn(Cc3ccccc3F)c(=O)c1n2C	none (no result: Vif-APOBEC3F blk, Vif-A3G inh, PKM2 activator, IL-2 act) | HeLa tox inactive
CCN1C(=O)c2cccc3c(S(=O)(=O)Nc4ccccn4)ccc1c23	PKM2 activator inconclusive
CCCCOc1ccc(CNC(=O)CN2C(=O)CCn3nc(-c4cn(C)c5ccccc45)cc32)cc1	none (no result: PKM2 activator, IL-2 act)
Cc1nc2ccc(S(=O)(=O)N3CCN(S(=O)(=O)c4c(F)cccc4F)CC3)cc2s1	none (no result: Vif-APOBEC3F blk, Vif-A3G inh, PKM2 activator, IL-2 act) | HeLa tox inactive
Cn1ccc2cc(S(=O)(=O)N3CCN(S(=O)(=O)c4c(F)cccc4F)CC3)ccc21	none (no result: Vif-APOBEC3F blk, Vif-A3G inh, PKM2 activator, IL-2 act) | HeLa tox inactive
COc1cc2c(s1)c1cnn(Cc3ccccc3F)c(=O)c1n2C	none (no result: Vif-APOBEC3F blk, Vif-A3G inh, PKM2 activator, IL-2 act) | HeLa tox inactive
S=C(c1ccc(-c2ccc(Cl)cc2Cl)o1)N1CCCC1	PKM2 activator 8.9µM | HeLa tox inactive
Cn1c(N)c(C(=O)CSc2ccc3c(c2)OCCO3)c(=O)n(C)c1=O	PKM2 activator 3.5µM | HeLa tox inactive
Cn1c(=O)[nH]c(=O)c2c1nc(SCC(=O)O)n2Cc1ccccc1	none
CCNC(=O)C1CCN(c2nc3ccccc3nc2C(F)(F)F)CC1	none (no result: PKM2 activator, IL-2 act)
CCN1C(=O)c2cccc3c(S(=O)(=O)Nc4ccccc4)ccc1c23	PKM2 activator 4µM | HeLa tox inconclusive
Cn1c2cc(CO)sc2c2cnn(Cc3ccccc3F)c(=O)c21	none (no result: Vif-APOBEC3F blk, Vif-A3G inh, PKM2 activator, IL-2 act) | HeLa tox inactive
CSc1cc2c(s1)c1cnn(Cc3ccccc3F)c(=O)c1n2C	none (no result: Vif-APOBEC3F blk, Vif-A3G inh, PKM2 activator, IL-2 act) | HeLa tox inactive
Cc1ccc(S(=O)(=O)N2CCCN(S(=O)(=O)c3ccc4ccccc4c3)CC2)cc1	PKM2 activator 0.71µM | HeLa tox inactive
O=c1c2ccccc2nc(/C=C/c2ccc([N+](=O)[O-])cc2)n1CCCO	none
CCCC12CN3CC(C)(CN(C1)C3c1cn(CC)c3ccccc13)C2=O (stereo unspecified)	none (no result: PKM2 activator, IL-2 act)
Cc1oc(-c2ccc(C(=O)NCCC(C)C)cc2)nc1CS(=O)(=O)c1ccccc1	none (no result: PKM2 activator, IL-2 act)
Cc1ccc(-n2c(SCC(=O)N/N=C/c3ccccc3C(=O)O)nnc2-c2ccc(Cl)cc2)cc1	none
CCC12CN3CC(C)(CN(C1)C3c1c(C)n(C)c3ccccc13)C2=O (stereo unspecified)	none (no result: PKM2 activator, IL-2 act)
Nc1c(C(=O)O)sc2nc(-c3ccccc3)cc(-c3ccc(Cl)cc3)c12	none
O=C(O)c1ccc(/C=C2/SC(=S)N(Cc3ccccc3)C2=O)cc1	none (no result: PKM2 activator)
